About 2,000 (36%) of roughly 5,500 compounds were called active. Inconclusive results (about 18%) are left out. No stated cut-off is given here; in the data, active means normalized growth mostly below about 0.91 (no sharp cut-off); inconclusive means no clear call, values can overlap the other calls; inactive means mostly above about 0.92. The list shows a part of the results.
Assay: chemical genetic growth profiling, strain panel (AID 1159580);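 further: tested at 20 µM; growth read once vehicle control cultures reached saturation at 30 °C; 1 = growth at the plate median or of vehicle wells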
Settings: growth OD

Measured: normalized growth

COc1ccc2c(=O)ccoc2c1
inactive: S. cerevisiae deletion strains, locus YJR043C, strain POL32, stronger effect = lower value 1.01 | S. cerevisiae deletion strains, locus YJR075W, strain HOC1, stronger effect = lower value 1.04 | S. cerevisiae deletion strains, locus YKL009W, strain mrt4, stronger effect = lower value 0.99 | S. cerevisiae deletion strains, locus YKL068W, stronger effect = lower value 1.03 | S. cerevisiae deletion strains, locus YKL085W, strain MDH1 (second series), stronger effect = lower value 1.03 | S. cerevisiae deletion strains, locus YKL085W, strain MDH1, stronger effect = lower value 1.03 | S. cerevisiae deletion strains, locus YKL160W, strain elf1, stronger effect = lower value 1.02 | S. cerevisiae deletion strains, locus YKL190W, strain CNB1, stronger effect = lower value 1.02 | S. cerevisiae deletion strains, locus YKR001C, strain vps1, stronger effect = lower value 0.947 | S. cerevisiae deletion strains, locus YKR026C, strain gcn3, stronger effect = lower value 1.03 | S. cerevisiae deletion strains, locus YKR091W, strain srl3, stronger effect = lower value 1.02 | S. cerevisiae deletion strains, locus YLL001W, strain dnm1, stronger effect = lower value 1.02 | S. cerevisiae deletion strains, locus YLL026W, stronger effect = lower value 1.02 | S. cerevisiae deletion strains, locus YLL041C, strain sdh2, stronger effect = lower value 0.972 | S. cerevisiae deletion strains, locus YLR027C, strain aat2, stronger effect = lower value 1.02 | S. cerevisiae deletion strains, locus YLR039C, strain RIC1, stronger effect = lower value 1.01 | S. cerevisiae deletion strains, locus YLR058C, strain SHM2, stronger effect = lower value 1.02 | S. cerevisiae deletion strains, locus YLR102C, strain apc9, stronger effect = lower value 1.01 | S. cerevisiae deletion strains, locus YLR221C, strain rsa3, stronger effect = lower value 1.03 | S. cerevisiae deletion strains, locus YLR258W, strain gsy2, stronger effect = lower value 1.02 | S. cerevisiae deletion strains, locus YLR262C, strain YPT6 (second series), stronger effect = lower value 1.04 | S. cerevisiae deletion strains, locus YLR262C, strain YPT6, stronger effect = lower value 1.06 | S. cerevisiae deletion strains, locus YLR268W, strain sec22, stronger effect = lower value 0.987 | S. cerevisiae deletion strains, locus YLR320W, strain mms22, stronger effect = lower value 1.03 | S. cerevisiae deletion strains, locus YLR330W, strain CHS5, stronger effect = lower value 1.02 | S. cerevisiae deletion strains, locus YLR342W, strain FKS1 (second series), stronger effect = lower value 1.03 | S. cerevisiae deletion strains, locus YLR342W, strain FKS1, stronger effect = lower value 1.02 | S. cerevisiae deletion strains, locus YLR357W, strain rsc2, stronger effect = lower value 1.02 | S. cerevisiae deletion strains, locus YLR370C, strain arc18, stronger effect = lower value 1.02 | S. cerevisiae deletion strains, locus YLR371W, strain rom2, stronger effect = lower value 1.02 | S. cerevisiae deletion strains, locus YLR384C, strain iki3, stronger effect = lower value 1.02 | S. cerevisiae deletion strains, locus YLR418C, strain cdc73, stronger effect = lower value 0.979 | S. cerevisiae deletion strains, locus YML016C, strain PPZ1, stronger effect = lower value 1.01 | S. cerevisiae deletion strains, locus YML032C, strain rad52, stronger effect = lower value 0.993 | S. cerevisiae deletion strains, locus YML120C, strain ndi1, stronger effect = lower value 1.03 | S. cerevisiae deletion strains, locus YML124C, strain tub3, stronger effect = lower value 1.01 | S. cerevisiae deletion strains, locus YMR058W, strain fet3, stronger effect = lower value 1.02 | S. cerevisiae deletion strains, locus YMR078C, strain ctf18, stronger effect = lower value 1.01 | S. cerevisiae deletion strains, locus YMR125W, strain sto1, stronger effect = lower value 1.03 | S. cerevisiae deletion strains, locus YMR129W, stronger effect = lower value 1.02 | S. cerevisiae deletion strains, locus YMR205C, strain PFK2, stronger effect = lower value 1.03 | S. cerevisiae deletion strains, locus YMR223W, strain ubp8, stronger effect = lower value 0.986 | S. cerevisiae deletion strains, locus YMR231W, strain pep5, stronger effect = lower value 1.02 | S. cerevisiae deletion strains, locus YMR263W, strain SAP30, stronger effect = lower value 1.02 | S. cerevisiae deletion strains, locus YMR307W, strain GAS1, stronger effect = lower value 1.02 | S. cerevisiae deletion strains, locus YNL067W, strain RPL9B, stronger effect = lower value 1.01 | S. cerevisiae deletion strains, locus YNL071W, strain lat1, stronger effect = lower value 1.05 | S. cerevisiae deletion strains, locus YNL128W, strain TEP1, stronger effect = lower value 1.03 | S. cerevisiae deletion strains, locus YNL153C, strain GIM3, stronger effect = lower value 1.01 | S. cerevisiae deletion strains, locus YNL209W, strain ssb2, stronger effect = lower value 1.02 | S. cerevisiae deletion strains, locus YNL233W, strain BNI4, stronger effect = lower value 1.01 | S. cerevisiae deletion strains, locus YNL248C, strain rpa49, stronger effect = lower value 1.03 | S. cerevisiae deletion strains, locus YNL250W, strain rad50, stronger effect = lower value 1.05 | S. cerevisiae deletion strains, locus YNL271C, strain bni1, stronger effect = lower value 1 | S. cerevisiae deletion strains, locus YNL298W, strain CLA4, stronger effect = lower value 0.977 | S. cerevisiae deletion strains, locus YNL307C, strain MCK1, stronger effect = lower value 0.984 | S. cerevisiae deletion strains, locus YNL322C, strain KRE1 (second series), stronger effect = lower value 1.03 | S. cerevisiae deletion strains, locus YNL322C, strain KRE1, stronger effect = lower value 1.02 | S. cerevisiae deletion strains, locus YNR049C, strain mso1, stronger effect = lower value 1.02 | S. cerevisiae deletion strains, locus YNR052C, strain pop2, stronger effect = lower value 1 | S. cerevisiae deletion strains, locus YOL006C, strain TOP1, stronger effect = lower value 0.962 | S. cerevisiae deletion strains, locus YOL012C, strain htz1 0.848 | S. cerevisiae deletion strains, locus YOL147C, strain pex11, stronger effect = lower value 1.01 | S. cerevisiae deletion strains, locus YOR001W, strain rrp6, stronger effect = lower value 1.03 | S. cerevisiae deletion strains, locus YOR061W, strain CKA2, stronger effect = lower value 1.02 | S. cerevisiae deletion strains, locus YOR069W, strain VPS5, stronger effect = lower value 1.01 | S. cerevisiae deletion strains, locus YOR070C, strain gyp1, stronger effect = lower value 1.02 | S. cerevisiae deletion strains, locus YOR080W, strain dia2, stronger effect = lower value 1.01 | S. cerevisiae deletion strains, locus YOR083W, strain WHI5, stronger effect = lower value 1.02 | S. cerevisiae deletion strains, locus YOR106W, strain vam3, stronger effect = lower value 1.03 | S. cerevisiae deletion strains, locus YOR136W, strain idh2, stronger effect = lower value 1.01 | S. cerevisiae deletion strains, locus YOR144C, strain elg1, stronger effect = lower value 1 | S. cerevisiae deletion strains, locus YOR184W, strain ser1, stronger effect = lower value 0.988 | S. cerevisiae deletion strains, locus YOR265W, strain rbl2, stronger effect = lower value 1.01 | S. cerevisiae deletion strains, locus YOR270C, strain vph1, stronger effect = lower value 1.03 | S. cerevisiae deletion strains, locus YOR290C, strain snf2, stronger effect = lower value 1.04 | S. cerevisiae deletion strains, locus YOR316C, strain cot1, stronger effect = lower value 1.01 | S. cerevisiae deletion strains, locus YPL051W, strain arl3, stronger effect = lower value 1.02 | S. cerevisiae deletion strains, locus YPL055C, strain LGE1, stronger effect = lower value 1.04 | S. cerevisiae deletion strains, locus YPL078C, strain atp4, stronger effect = lower value 1.02 | S. cerevisiae deletion strains, locus YPL106C, strain sse1, stronger effect = lower value 1.01 | S. cerevisiae deletion strains, locus YPL240C, strain hsp82, stronger effect = lower value 1.03 | S. cerevisiae deletion strains, locus YPL241C, strain CIN2, stronger effect = lower value 1.02 | S. cerevisiae deletion strains, locus YPR119W, strain clb2, stronger effect = lower value 1.01 | S. cerevisiae deletion strains, locus YPR141C, strain kar3, stronger effect = lower value 1.01 | S. cerevisiae deletion strains, locus YPR163C, strain tif3, stronger effect = lower value 1.01 | S. cerevisiae deletion strains, locus YPR167C, strain met16, stronger effect = lower value 1.02 | S. cerevisiae deletion strains, strain wtn01, stronger effect = lower value 0.997 | S. cerevisiae strains, strain wild type, stronger effect = lower value 1.02

Reference: PubChem BioAssay AID1159580 (chemical genetic matrix, 2015)
